Measurements: PubChem BioAssay (EPA / NIEHS)
Records with an inconclusive call do not appear. The source made the active and inactive calls. Rule for the calls, unless noted: active = hit-call score of the fitted dose curve at least 0.9, where 1 is the maximum; inactive = score below 0.9.

Assays:
[1] = target: human Thyroid Receptor alpha (THRa1), THRA (gene 7067) (UniProt P10827); test: ATG_THRa1_TRANS: Attagene TRANS-FACTORIAL HepG2 Assay for human Thyroid Receptor alpha (THRa1) (AID 2283014; active = hit-call score of the fitted dose curve at least 0.9, where 1 is the maximum)
Chain of human Thyroid Receptor alpha (THRa1), THRA (gene 7067) (P10827 whole entry, looked up, the tested form may be a part): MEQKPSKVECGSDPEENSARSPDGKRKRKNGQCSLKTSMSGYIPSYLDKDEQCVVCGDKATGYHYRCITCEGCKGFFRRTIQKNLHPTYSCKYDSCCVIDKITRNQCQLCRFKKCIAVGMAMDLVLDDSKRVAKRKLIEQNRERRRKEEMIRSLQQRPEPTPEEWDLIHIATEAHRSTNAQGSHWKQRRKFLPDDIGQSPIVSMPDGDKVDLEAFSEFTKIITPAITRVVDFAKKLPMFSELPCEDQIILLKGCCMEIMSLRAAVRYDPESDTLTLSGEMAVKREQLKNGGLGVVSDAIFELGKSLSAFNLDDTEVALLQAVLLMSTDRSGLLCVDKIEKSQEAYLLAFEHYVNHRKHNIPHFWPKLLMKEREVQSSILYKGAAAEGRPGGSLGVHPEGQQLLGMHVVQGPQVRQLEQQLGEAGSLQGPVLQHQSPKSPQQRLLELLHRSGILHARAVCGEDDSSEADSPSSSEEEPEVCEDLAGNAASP
How it was run: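 HepG2 cells transiently transfected with multiplexed GAL4-UAS reporter units for exogenous chimeric THRa1-Gal4; reporter mRNA measured 24 h after dosing by RT-PCR, 6-FAM labelling, HpaI digestion and capillary electrophoresis. Gain-of-signal fitted versus DMSO baseline.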

[2] = read-out: E-selectin (Homo sapiens) (UniProt P16581); test: BSK_3C_Eselectin: BioMAP Diversity Plus: 3C Assay for Eselectin Biomarker Activity (AID 2283015); details: primary human endothelial cells (HUVEC); actives raise or lower the signal
How it was run: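 Primary human umbilical vein endothelial cells (3C system) were dosed with chemical and cell-surface E-selectin measured by ELISA 24 h later. Bidirectional curve fitting used DMSO as negative control and baseline.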

[3] = read-out: Interleukin-1 alpha (IL1a), IL1A (gene 3552); test: BSK_BE3C_IL1a: BioMAP Diversity Plus: BE3C Assay for Interleukin-1 alpha (IL1a) Biomarker Activity (AID 2283016); details: primary human bronchial epithelial cells; actives raise or lower the signal
How it was run: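 Cultures of primary human bronchial epithelial cells receive test chemical. After 24 h, IL-1a is quantified by ELISA, while parallel wells are fixed in TCA and SRB-stained for total protein. Changes in either direction are fitted relative to DMSO.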

[4] = read-out: Monocyte Chemoattractant Protein-1 (MCP1), CCL2 (gene 6347); test: BSK_3C_MCP1: BioMAP Diversity Plus: 3C Assay for Monocyte Chemoattractant Protein-1 (MCP1) Biomarker Activity (AID 2283017); details: primary human endothelial cells (HUVEC); actives raise or lower the signal
How it was run: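 Primary human umbilical vein endothelial cells (3C system) were exposed to test chemical for 24 h, after which MCP-1 was quantified by ELISA. Activity was fitted bidirectionally against DMSO as negative control and baseline.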

[5] = read-out: Monocyte Chemoattractant Protein-1 (MCP1), CCL2 (gene 6347); test: BSK_4H_MCP1: BioMAP Diversity Plus: 4H Assay for Monocyte Chemoattractant Protein-1 (MCP1) Biomarker Activity (AID 2283018); details: primary human endothelial cells (HUVEC); actives raise or lower the signal
How it was run: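 Readout: MCP-1 ELISA on compound-treated HUVEC, sampled 24 h post-dosing. Baseline and negative control DMSO; bidirectional fit. Overt toxicity checked alongside by sulforhodamine B protein staining at time of biomarker measurement.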

[6] = read-out: Human Leukocyte Antigen - DR isotype (HLADR), HLA-DRA (gene 3122); test: BSK_3C_HLADR: BioMAP Diversity Plus: 3C Assay for Human Leukocyte Antigen - DR isotype (HLADR) Biomarker Activity (AID 2283019); details: primary human endothelial cells (HUVEC); actives raise or lower the signal
How it was run: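 Primary human umbilical vein endothelial cells (3C system) were dosed with compound and cell-surface HLA-DR was quantified by ELISA at 24 h. Activity was fitted bidirectionally against DMSO as negative control and baseline.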

[7] = read-out: Interleukin-8 (IL8), CXCL8 (gene 3576); test: BSK_3C_IL8: BioMAP Diversity Plus: 3C Assay for Interleukin-8 (IL8) Biomarker Activity (AID 2283020); details: primary human endothelial cells (HUVEC); actives raise or lower the signal
How it was run: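 Human vascular endothelial cells (umbilical vein) in the 3C system; IL-8 level detected by ELISA at 24 h post-dose, with DMSO as baseline.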

[8] = target: human Retinoid X Receptor beta (RXRb), RXRB (gene 6257) (UniProt P28702); test: ATG_RXRb_TRANS: Attagene TRANS-FACTORIAL HepG2 Assay for human Retinoid X Receptor beta (RXRb) (AID 2283013; active = hit-call score of the fitted dose curve at least 0.9, where 1 is the maximum)
Chain of human Retinoid X Receptor beta (RXRb), RXRB (gene 6257) (P28702 whole entry, looked up): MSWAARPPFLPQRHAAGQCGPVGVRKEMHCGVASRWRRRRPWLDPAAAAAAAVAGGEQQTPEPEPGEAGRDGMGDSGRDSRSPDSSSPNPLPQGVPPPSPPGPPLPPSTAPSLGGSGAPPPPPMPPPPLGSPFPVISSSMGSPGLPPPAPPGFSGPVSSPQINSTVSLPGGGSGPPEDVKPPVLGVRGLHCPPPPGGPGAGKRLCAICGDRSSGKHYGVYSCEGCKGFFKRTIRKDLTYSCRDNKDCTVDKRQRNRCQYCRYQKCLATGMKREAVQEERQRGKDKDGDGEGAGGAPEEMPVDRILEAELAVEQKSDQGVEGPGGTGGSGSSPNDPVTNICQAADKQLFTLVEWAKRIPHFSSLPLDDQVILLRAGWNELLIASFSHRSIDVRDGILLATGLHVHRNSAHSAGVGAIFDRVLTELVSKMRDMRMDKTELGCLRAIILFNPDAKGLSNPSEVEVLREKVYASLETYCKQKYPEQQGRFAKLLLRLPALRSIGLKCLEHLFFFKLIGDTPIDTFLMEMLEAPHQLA
How it was run: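 Multiplexed TRANS reporter assay in HepG2; 24 h dosing; reporter mRNA by RT-PCR/CE fluorescence; gain-of-signal relative to DMSO.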

Measured: AC50

Chain of E-selectin (Homo sapiens) (P16581 whole entry, looked up): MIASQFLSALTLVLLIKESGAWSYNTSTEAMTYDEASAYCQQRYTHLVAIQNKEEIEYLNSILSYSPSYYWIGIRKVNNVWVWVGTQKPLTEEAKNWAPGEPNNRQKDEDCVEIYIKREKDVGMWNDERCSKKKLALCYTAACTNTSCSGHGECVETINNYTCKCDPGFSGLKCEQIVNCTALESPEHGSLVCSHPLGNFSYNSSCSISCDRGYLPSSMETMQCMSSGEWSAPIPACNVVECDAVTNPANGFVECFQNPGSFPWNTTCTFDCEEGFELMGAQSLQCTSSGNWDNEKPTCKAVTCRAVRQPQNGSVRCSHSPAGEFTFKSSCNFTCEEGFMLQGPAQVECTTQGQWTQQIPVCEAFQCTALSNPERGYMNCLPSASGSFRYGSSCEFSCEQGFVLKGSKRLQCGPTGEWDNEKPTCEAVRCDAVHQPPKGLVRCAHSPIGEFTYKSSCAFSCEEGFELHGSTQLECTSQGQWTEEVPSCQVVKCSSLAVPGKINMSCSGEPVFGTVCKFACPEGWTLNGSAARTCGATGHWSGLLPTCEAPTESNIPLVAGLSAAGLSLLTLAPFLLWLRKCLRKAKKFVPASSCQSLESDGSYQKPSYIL

COc1cc(C=O)ccc1OC(=O)C(C)C
inactive: [1] | [2] | [3] | [4] | [5] | [6] | [7]

O=C1OC2(c3cc(Br)c(O)c(Br)c3Oc3c2cc(Br)c(O)c3Br)c2c(Cl)c(Cl)c(Cl)c(Cl)c21
active: [2] 5.06 µM | [3] 967 nM | [4] 4.82 µM | [5] 1.57 µM | [6] 2.68 µM | [7] 13.2 µM

Cc1ccc(Nc2ccc(O)c3c2C(=O)c2ccccc2C3=O)cc1
inactive: [1] | [2] | [3] | [4] | [5] | [6] | [7]

O=C(O)CCCCCCCCCCC(=O)O
inactive: [1]

O=C(O)C[C@H](O)C[C@H](O)/C=C/c1c(C2CC2)nc2ccccc2c1-c1ccc(F)cc1
active: [3] 1430 nM | [5] 0.551 µM
inactive: [8] | [1] | [2] | [4] | [6] | [7]

CCCCC(CC)COC(=O)/C=C\C(=O)OCC(CC)CCCC (stereo unspecified)
inactive: [2] | [3] | [4] | [5] | [6] | [7]

CC(C)(CO)[N+](=O)[O-]
inactive: [1]
